Assay type in all cases: functional
Assay [1] concerns the target Solute carrier family 2, facilitated glucose transporter member 1 (Homo sapiens) (UniProt P11166). Kind of assay: ST_JUDE_LEISH: Cytotoxicity at 2uM final concentration against transgenic Leishmania Mexicana promastigotes LmGLUT1 that are glucose transport deficient and complemented with the human glucose transporter GLUT1. Activity is measured by DNA content using SYBR green in vitro.

The target in assay [2] is Hexose transporter 1 (Plasmodium falciparum) (UniProt O97467). Kind of assay: ST_JUDE_LEISH: Cytotoxicity at 2uM final concentration against transgenic Leishmania Mexicana promastigotes LmPfHT that are glucose transport deficient and complemented with the Plasmodium falciparum hexose transporter. Activity is measured by DNA content using SYBR green in vitro.
Assay [3] has as its target Glucose transporter (Leishmania mexicana) (UniProt O61059). As to the kind of experiment: ST_JUDE_LEISH: Cytotoxicity at 2uM final concentration against transgenic Leishmania Mexicana promastigotes LmGT2 that are glucose transport deficient and complemented with the L. Mexicana glucose transporter 2. Activity is measured by DNA content using SYBR green in vitro.

We go through 35 molecules from ChEMBL document CHEMBL3433997, “St. Jude Leishmania screening dataset” (2016).

Solute carrier family 2, facilitated glucose transporter member 1 (Homo sapiens), sequence (P11166 whole entry): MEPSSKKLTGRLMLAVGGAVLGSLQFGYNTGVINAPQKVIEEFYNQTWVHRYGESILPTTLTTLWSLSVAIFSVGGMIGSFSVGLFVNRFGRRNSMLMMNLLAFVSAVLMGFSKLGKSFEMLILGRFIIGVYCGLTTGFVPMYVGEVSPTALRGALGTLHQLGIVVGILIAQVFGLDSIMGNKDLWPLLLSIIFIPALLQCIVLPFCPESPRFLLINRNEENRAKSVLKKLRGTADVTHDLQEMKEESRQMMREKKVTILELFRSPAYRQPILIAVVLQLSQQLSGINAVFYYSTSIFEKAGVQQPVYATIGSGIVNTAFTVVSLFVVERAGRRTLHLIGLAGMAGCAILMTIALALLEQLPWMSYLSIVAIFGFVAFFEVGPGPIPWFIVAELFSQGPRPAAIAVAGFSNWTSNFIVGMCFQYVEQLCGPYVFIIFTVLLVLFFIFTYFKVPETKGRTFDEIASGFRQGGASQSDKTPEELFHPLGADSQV

Turning to `CN(C)C(=S)N/N=C1/C(=O)Nc2ccc(OC(F)(F)F)cc21`, the inhibition (commonly the drop in the measured response relative to a control, in per cent) amounted to 1.94% in assay [1], 1.64% in assay [2] and 0.75% in assay [3].

Take `COCCN(C)c1ccc(C(=O)Nc2ccccc2)cc1NS(=O)(=O)Cc1ccccc1`: the inhibition in assay [1] turned out to be 10.2%; in assay [2] it was 8.35%; in assay [3], 3.54%.

As for `COc1cc2nc(SCCCC#N)n(C3CCCCCC3)c(=N)c2cc1OC`, the figures for the inhibition in assay [1], in assay [2] and in assay [3] were 7.27%, 5.84% and 2.84%, respectively.

As for `CCOc1cc(C)ccc1C1CCN(CCCCNC(=O)c2coc(-c3ccc(Cl)cc3)c2)CC1`, the inhibition was found to be 0.96% in assay [1], 3.18% in assay [2] and 2.06% in assay [3].

`O=C1Nc2ccccc2/C1=N/NC(=S)N1CCOCC1`: the inhibition is -0.69% in assay [1], -0.87% in assay [2] and 0.09% in assay [3].

Turning to `COc1ccc(-c2ccc(NC(=O)c3cccc(Cl)c3)cc2)cc1CN(C)CCN(C)C`, the inhibition in assay [1] came to 15.6%; in assay [2], 14.4%; in assay [3], 4.62%.

As for `CCc1cc(NC(=O)Nc2ccnc3ccccc23)ccc1OC`, the inhibition in assay [1] came to 19%; in assay [2] it was 17.9%; in assay [3], 11.6%.

With `CCN1CCN(CCCNc2c3ccccc3nc3ccccc23)CC1`, the inhibition in assay [1] is 65.5%; in assay [2], 55.3%; in assay [3], 39.1%.

Take `Cc1cccc(-n2c(=O)c3c4c(sc3n3c(SCCC(C)C)nnc23)CCCC4)c1`: the inhibition is 0.75% in assay [1], 1.59% in assay [2] and -0.43% in assay [3].

For the molecule `CC(C)NC(C)(C)CN(Cc1ccc(-c2ccc(C(F)(F)F)cc2)cc1)C(=O)Cn1c(CCc2cccc(F)c2F)nc(=O)c2ccccc21`, the results for the inhibition in assay [1], in assay [2] and in assay [3] were 0.37%, -0.61% and -0.1%, respectively.

Take `FC(F)(F)c1cccc(Nc2nc(-n3ccnc3)nc(-n3ccnc3)n2)c1`: the inhibition in assay [1] worked out at 1.93%; in assay [2] it was 0.62%; in assay [3], 1.05%.

On to `COc1ccc2nccc(CCC3(O)CCC(NCc4cc5c(cc4F)SCC(=O)N5)CC3)c2c1` (stereo not given), for which the inhibition in assay [1] is 0.25%; in assay [2], 2.45%; in assay [3], -2.7%.

`NC(=O)c1ccccc1Nc1nc(Nc2cc[nH]n2)ncc1Cl`: the inhibition was found to be 6.52% in assay [1], 4.28% in assay [2] and 7.47% in assay [3].

As for `COc1ccc(CNc2nc(Nc3cccc(C#N)c3)nc(Nc3cccc(C#N)c3)n2)cc1Cl`, the inhibition in assay [1] is 3.25%; in assay [2], 0.95%; in assay [3] it was -1.38%.

With `COc1ccc(CNC2Cc3ccccc3C2)cc1-c1ccc(S(=O)(=O)NCCN2CCCC2)cc1`, the inhibition in assay [1] is 3.15%; in assay [2], 1.44%; in assay [3], -2.73%.

On to `CC1(C)N=C(N)N=C(N)N1OCCCc1ccccc1`, for which the inhibition was 1.22% in assay [1], 2.68% in assay [2] and 2.65% in assay [3].

Consider `O=C(Nc1cccc(CN2CCN(C(=O)c3cccs3)CC2)c1)c1cccs1`, for which the inhibition in assay [1] is 2.53%; in assay [2], 2.59%; in assay [3] it was 2.26%.

Turning to `CNCCNCc1ccc(-c2cccc(-c3nc4cc(F)ccc4[nH]3)c2)cc1`, the results for the inhibition in assay [1], in assay [2] and in assay [3] were 2.53%, 3.78% and 3.03%, respectively.

For the molecule `CS(=O)(=O)NCCCNCc1ccc(-c2ccc(-c3nc4cc(C(F)(F)F)ccc4[nH]3)s2)cc1`, the inhibition came to 1.6% in assay [1], 2.03% in assay [2] and 1.6% in assay [3].

Consider `CN(C)CCNCc1ncsc1-c1ccc2c(Nc3ccc(F)cc3Cl)ccnc2c1`, for which the inhibition in assay [1] worked out at 3.88%; in assay [2] it was 4.3%; in assay [3], 4.59%.

Consider `Nc1nc2c(cnn2CCCCCCCP(=O)(O)O)c(=O)[nH]1`, for which the inhibition is -0.8% in assay [1], 0.25% in assay [2] and -0.36% in assay [3].

Regarding `FC(F)(F)COc1ccc(CCNCCCCNCCc2ccc(OCC(F)(F)F)c3ccccc23)c2ccccc12`, the inhibition in assay [1] is -0.09%; in assay [2], 12.3%; in assay [3], 1.09%.

Take `CCCCCn1c(Sc2ccc(C#N)c([N+](=O)[O-])c2)nnc1-c1cccc(Cl)c1`: the inhibition in assay [1] was 5.58%; in assay [2], 6.17%; in assay [3] it was -0.77%.

In the case of `COc1ccccc1-c1cccc2c(NC(=O)Nc3ccc4nccc(N5CCN(C)CC5)c4c3)ccnc12`, the inhibition in assay [1] amounted to 1.85%; in assay [2], 2.74%; in assay [3], 2.18%.

With `Cc1cc(N[C@@H](Cc2ccccc2)C(=O)NCCc2ccccc2)nc(NCCOc2ccccc2)n1`, the inhibition turned out to be 5.12% in assay [1], 5.84% in assay [2] and 2.55% in assay [3].

In the case of `N=C(N)c1ccc(NC(=O)Cc2nc3cc(C(=N)N)ccc3[nH]2)cc1`, the inhibition in assay [1] was -0.77%; in assay [2], -0.09%; in assay [3], -0.08%.

Consider `COc1ccc(-c2cccc(NC(=O)c3ccc(Cl)cc3)c2)cc1CN(C)CCN(C)C`, for which the inhibition in assay [1] worked out at 3.16%; in assay [2] it was 2.66%; in assay [3] it was 6.97%.

`CCCC(CC)n1ccc2c3c(N)nc(N)nc3ccc21` (stereo not given): the inhibition stood at 70.5% in assay [1], 76.3% in assay [2] and 57.8% in assay [3].

As for `CC1(C)C(N(O)C(=O)Nc2ccc(Cl)c(Cl)c2)N(c2ccc(Cl)c(Cl)c2)C(=O)N1CCc1ccccc1` (stereo not given), the values for the inhibition in assay [1], in assay [2] and in assay [3] were -0.14%, 0.2% and 0%, respectively.

Consider `CO/C(=C\C=C\c1cc2cc(Cl)c(Cl)cc2[nH]1)C(=O)NCCCCN1CCN(c2ccccc2OC)CC1`, for which the inhibition in assay [1] came to 3.1%; in assay [2], 2.16%; in assay [3] it was 1.91%.

In the case of `COc1cc(CN=C(S)NN=C(C)c2ccccn2)cc(OC)c1OC`, the inhibition worked out at 5.41% in assay [1], 1.2% in assay [2] and 2.59% in assay [3].

As for `O=C(NC1CCN(Cc2ccc3c(c2)OCCO3)CC1)c1ccc(-c2cccc(Cl)c2)s1`, the inhibition in assay [1] turned out to be 5.55%; in assay [2], 5.55%; in assay [3] it was 6.98%.

With `Cc1cccc2nc(-c3cccc(-c4cccc(CN5CCN(c6ccc(C#N)cn6)CC5)c4)c3)[nH]c12`, the figures for the inhibition in assay [1], in assay [2] and in assay [3] were 11.6%, 10.3% and 9.4%, respectively.

On to `COc1ccc2nccc(NCC3(O)CCC(NCc4ccc5c(n4)NC(=O)CS5)CC3)c2n1` (stereo not given), for which the inhibition in assay [1] amounted to 4.33%; in assay [2], 3.51%; in assay [3], 4.28%.

Consider `O=C(CN1CCN(C(=O)c2ccco2)CC1)Nc1ccccc1Br`, for which the inhibition in assay [1] is -1.39%; in assay [2] it was -1.64%; in assay [3], -3.97%.
